# Sa growth 42C: blocks Staphylococcus aureus growth. relative growth, % (concentration not given with the values). S. aureus RN4220 growth, OD600, 20 h, 42 °C; hits give low values. hit rate 0.53% among 170,000;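 active = relative growth at most 50% at the other temperature and 20+ points below 30 °C, or under 10% at both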
# S aureus helic: blocks Staphylococcus aureus DNA helicase. purified S. aureus helicase, fluorescence unwinding assay. hit rate 0.05% among 120,000. AID 485395. inhibition, % (no concentration beside the values); in the data active = inhibition above about 25%, passing the limit was not always enough;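 also: 0% = mean of negative control wells and 100% = mean of positive control wells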
# An asterisk follows results filed as active; i = inactive; / = no result shown. Rows were chosen to be rich in hits. Some 0.52% of all compounds tested hit in one or more screens of this group.
SMILES,Sa growth 42C,S aureus helic
O=C(COC(=O)CC1CCCC1)Nc1nnc(-c2ccccc2)o1,21,2
CC(NC(=O)CSc1ccccn1)c1ccc2c(c1)OCO2 (configuration not stated),89,5
CCOC(=O)c1c(N)sc(SC#N)c1-c1ccccc1,4.9*,21
Fc1ccc(-c2csc(-c3cccs3)n2)cc1,45*,/
Oc1c(C(c2ccccc2Cl)N2CCN(Cc3ccccc3)CC2)sc2nc(-c3ccco3)nn12 (configuration not stated),76,/
O=S(=O)(NCCc1csc2nc(-c3ccccc3)nn12)c1ccccc1,128,-17
NC(=S)NNc1ccc(F)cc1,70,18
CO/N=C(\C(=O)N[C@@H]1C(=O)N2C(C(=O)O)=C(COC(C)=O)CS[C@H]12)c1csc(N)n1,-0.8*,/
O=C(Nc1cccc(F)c1)C1CCCN(c2cnccn2)C1 (configuration not stated),86,-7
Cc1c(CC(=O)O)c(=O)oc2c(C)c3occ(C(C)(C)C)c3cc12,88,6
CCCC(=O)N=C1SC2CS(=O)(=O)CC2N1Cc1ccccc1 (configuration not stated),87,-16
CCN(CC)c1ccc2c(N3CCCCC3)cc(=O)oc2c1,2.1*,-10
CCOC(=O)c1c(-c2ccccc2)csc1N,103,-12
CCOC(=O)c1sc(-c2ccccc2)cc1N,/,7
O=C(O)C(=O)/C=C(\O)c1ccccc1,93,/
N#C/C(=C/c1ccc(-c2cc(C(=O)O)ccc2Cl)o1)C(=O)NCCc1c[nH]c2ccccc12,9.7*,20
CCc1cc(=O)oc2c(O)c(O)ccc12,102,11
CCOC(=O)c1ccc(Nc2nc3nonc3nc2NCc2ccco2)cc1,50,20
COC(=O)c1ccc(COc2ccc(C3NC(C(=O)O)CS3)cc2OC)o1 (configuration not stated),103,10
O=C(OCCn1ccnc1)c1ccc(-c2ccccc2)cc1,3.0*,9
CC(C)OC(=O)C(N)c1ccccc1 (configuration not stated),95,18
CC(C)N=C(N)/N=C(\N)Nc1ccc(Cl)cc1,94,/
CO[C@H]1/C=C/O[C@@]2(C)Oc3c(C)c(O)c4c(O)c(c(C=NN5CCN(C)CC5)c(O)c4c3C2=O)NC(=O)/C(C)=C\C=C\C(C)[C@H](O)[C@@H](C)[C@@H](O)[C@@H](C)[C@@H](OC(C)=O)[C@@H]1C (some centres not stated),1.3*,/
Cc1ccc(NC(=O)c2nc(S(=O)(=O)Cc3ccc(F)cc3)ncc2Cl)cc1C,101,/
CCN1CCN(Cc2cc(Cl)c3cccnc3c2O)CC1,74,27
SMILES,Sa growth 42C,S aureus helic
CC(C)c1ccc(NC(=O)CSc2ncn[nH]2)cc1,94,-7
Clc1nnc(-c2ccccc2)c(-c2ccccc2)n1,-0.6*,/
COc1nc(OCC#N)nc(N(C)C)n1,96,4
COc1ccc(/C=C2\CCCC3=C2Nc2ncnn2C3c2ccc(OC)cc2)cc1 (configuration not stated),80,4
Cc1oc2c(c1C(=O)NCCC(C)C)C(=O)c1ccccc1C2=O,17,-6
O=c1c2c(-c3cccs3)csc2[nH]c(=S)n1-c1ccccc1,108,3
Cc1cc(=O)[nH]c(SCC(=O)Nc2ccc(Br)cc2)c1C#N,7.7*,0
Clc1ccccc1C(c1ccccc1)(c1ccccc1)n1ccnc1,0.2*,/
Cc1ccc(S(=O)(=O)/N=C2\C=C(Sc3ncn[nH]3)C(=O)c3ccccc32)cc1,2,17
CN1CCc2c(OCc3ccc(Cl)cc3)cccc2C1=O,6.4*,15
CCC1Oc2ccc(C)cc2N(Cc2ccc(F)cc2)C1=O (configuration not stated),95,-4
CCN(C(=O)CSc1nc(C)cc(C)c1C(N)=O)C1CCS(=O)(=O)C1 (configuration not stated),-1.2*,6
Cc1ccc(C(=O)OCCN2CCCCC2)cc1,90,6
CCc1c(C)sc2c1CCN(Cc1ccc(C#N)cc1)C2c1ccccc1 (configuration not stated),30,/
O=C1/C(=C/c2cccc(Cl)c2)CC/C1=C\c1cccc(Cl)c1,108,10
Cc1cc(O)c(Cc2cc(Cl)c3cccnc3c2O)c(=O)o1,4.0*,17
CN1/C(=C\C(=O)CSCCO)C(C)(C)c2ccccc21,-0.5*,i
CCOC(=O)c1cn(C2CC2)c2c(F)c(F)c(F)cc2c1=O,117,-3
Cc1ccc(C)c(NC(=O)c2ccccc2)c1,86,-1
CCN(CC)c1ccc2c(C)c(CO)c(=O)oc2c1,102,-44
NC(=O)Cn1cc(F)c(=O)[nH]c1=O,90,15
CCC(C)(C)NC(=O)/C=C/c1cnc2ccccc2n1,105,-25
S=C(Nc1cccc(Cl)c1)Nc1cccc(Cl)c1,0.0*,/
Cc1onc(-c2ccccc2)c1C(=O)NC1C(=O)N2[C@@H]1SC(C)(C)[C@@H]2C(=O)O (some centres not stated),-0.9*,/
CCCc1nc(C(C)(C)O)c(C(=O)O)n1Cc1ccc(-c2ccccc2-c2nn[nH]n2)cc1,92,/
SMILES,Sa growth 42C,S aureus helic
CCN1CCN(c2cc3c(cc2F)c(=O)c(C(=O)O)cn3C2CC2)CC1,-0.9*,/
CCC(C(=O)OC(C)C)n1cnc2sc3c(c2c1=O)CCC(C)C3 (configuration not stated),34*,5
N#CSc1sc(N)nc1-c1ccccc1,0.1*,19
O=C1C=C(Nc2ccccc2)C(=O)c2ccccc21,24,19
CCOC(=O)c1oc2ccccc2c1CN1C(=O)c2ccccc2C1=O,92,-20
CC(C)C(=O)Nc1cccc2nsnc12,1.2*,-2
CCn1cc2c(n1)-c1c(oc(C(=O)Nc3ccc(Cl)cc3)c1C)CC2,75,5
Cc1ccc(-n2c(=O)oc3ccc(Cl)cc3c2=O)cc1,68,18
COc1ccc(NC(=O)Cc2csc(C)n2)cc1,93,/
Cc1ccnc(SCC(=O)/C=C2\N(C)c3ccccc3C2(C)C)n1,120,-16
CCc1cccc(NC(=O)C2Cc3ccccc3N2C(=O)c2ccccc2)c1 (configuration not stated),113,/
O=C(N/N=C/c1ccco1)C12CC3CC(CC(C3)C1)C2,96,5
CC[n+]1c(/C=C/N(C)c2ccccc2)sc2ccc(OC)cc21,-0.6*,0
CC(C)OC(=O)[C@@H]1CCN[C@@H]1c1ccccc1,100,0
CC1=C(c2ccccc2)S(=O)(=O)N(CC(=O)O)C1=O,96,-9
CC(=O)NCCCCCCNC(C)=O,21*,/
CN1/C(=C/c2cccc[n+]2C)C=Cc2ccccc21,69,54*
COc1cccc(C(=O)N(c2ccccn2)c2ccccn2)c1,107,-28
Cc1ccc(-c2nc3cc(Cl)ccc3o2)cc1NC(=O)c1ccco1,69,3
COc1cc(/C=C/C(=O)Nc2ccc3nc(N4CCN(c5ncccn5)CC4)cc(C)c3c2)cc(OC)c1OC,88,-5
O=C(CCn1c(=O)oc2ccccc21)Sc1ccc(Cl)cc1Cl,114,/
